# Reference: PubChem BioAssay (NCI)
# “And” between values parts separate entries of the source, which are not always exact repeats. Equal entries are not always repeated. About 83,000 compounds went through this panel and 20% of them were active in at least one assay; those are over-represented in the sample as a whole.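 Results are percent growth after 48 hours of single-concentration exposure. 100 means growth as in untreated cells, lower positive values show inhibition; negative values down to -100 show cell death.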 The source made the active and inactive calls.
# Test system: COLO 205 colon
# Assay: NCI-60 one-dose screen, 48 h (100 = growth as untreated, 0 = no growth, -100 = all killed)
# Details: 10 µM
# Method: Cells are grown in 96 well plates and exposed to the test compound for 48 hours. Compounds are tested at a single concentration, which is 10^-5 M for most compounds. The reported endpoint is percent growth (GI% or GIPRCNT), where numbers from 0 - 100% represent growth inhibition, and numbers from -100% - 0 represent cell death. For example, a value of 40 represents 60% growth inhibition. A value of 0 means no net growth occurred over the course of the experiment. A value of -40 indicates 40% of cells at the beginning of the experiment died by the end of the experiment. A value of -100 means all cells are dead at the end of the experiment.
# NCI-60 Human Tumor Cell Lines Screen was performed using the standard one-dose NCI protocol, which is described in more detail at https://dtp.cancer.gov/discovery_development/nci-60/default.htm.
# Compounds with GIPRCNT values below 10 were considered active. Activity score was based on GIPRCNT using the following formula: […]
# Score is 0 for GIPRCNT values of 100 or above, 50 for GIPRCNT values of 0, and 100 for GIPRCNT values of -100.
row,Structure (SMILES),growth
1,C=C1C(=O)O[C@@H]2C[C@@H](C)[C@@H]3C=CC(=O)[C@@]3(C)[C@@H](O)[C@H]12,-95% (active)
2,CCOP(=O)(OCC)/C(C#N)=C/c1ccc(Br)cc1,109% (inactive)
3,S=C=NCCc1ccccc1,63.1% (inactive)
4,CN(CCCl)c1ccc(/C=C/C2=[N+](C)c3ccccc3C2(C)C)cc1,-7.09% (active)
5,CC[C@@]1(O)C[C@H](OC2CC(N(C)C)C(O)C(C)O2)c2c(cc3c(c2O)C(=O)c2c(O)ccc(O)c2C3=O)[C@H]1C(=O)OC (stereo not given in full),-80.1% (active)
6,COc1cc(/C=C/[N+](=O)[O-])cc(Br)c1OC,17.5% (inactive)
7,O=C(CCl)Nc1ccc(Cl)cc1,52.3% (inactive)
8,O=C(O)c1cc(Cc2ccc(O)c(C(=O)O)c2)ccc1O (tested in a mixture with another compound),42.4% (inactive)
9,O=[N+]([O-])c1cc[n+]([O-])c2ccccc12,-74.9% (active)
10,O=[N+]([O-])c1ccc(N(CCO)CCO)c2c1no[n+]2[O-],-93.3% (active)
11,Oc1ccccc1-c1ccccc1,110% (inactive) and 112% (inactive)
12,C[C@@H]1C[C@@H]([C@H](O)CC2CC(=O)NC(=O)C2)C(=O)[C@@H](C)C1,-14.9% (active)
13,CC[C@@H](C)[C@@H]1NC(=O)C(NC(=O)C(CC(C)C)N(C)C(=O)C2CCCN2C(=O)C(C)O)C(C)OC(=O)C(Cc2ccc(OC)cc2)N(C)C(=O)C2CCCN2C(=O)C(CC(C)C)NC(=O)C(C)C(=O)C(C(C)C)OC(=O)C[C@H]1O (stereo not given in full),-69.5% (active)
14,O=S(=O)(F)c1ccc(Cl)cc1,107% (inactive)
15,Oc1c(I)cc(I)cc1I,116% (inactive)
16,Cc1ccc(NC(=O)CBr)cc1,108% (inactive)
17,COS(=O)(=O)c1ccccc1,113% (inactive)
18,COc1cc(/C=C\[N+](=O)[O-])ccc1O,73.6% (inactive) and 104% (inactive)
19,Cc1ccc(C(=O)C2C(c3ccccc3)N2C2CCCCC2)cc1 (stereo not given),126% (inactive) and 110% (inactive)
20,CC1CCC2(OC1)OC1C(O)C3C4CCC5CC(OC6OC(CO)C(OC7OC(CO)C(O)C(OC8OCC(O)C(O)C8O)C7OC7OC(CO)C(O)C(OC8OC(CO)C(O)C(O)C8O)C7O)C(O)C6O)C(O)CC5(C)C4CCC3(C)C1C2C (stereo not given),22.7% (inactive)

row,Structure (SMILES),growth
1,O=[N+]([O-])/C=C/c1ccc([N+](=O)[O-])cc1,-8.72% (active) and 50.6% (inactive)
2,COc1ccc(/C=C\[N+](=O)[O-])cc1OC,76.5% (inactive) and 64.5% (inactive)
3,CCCCCCCC[N+]12CN3CN(CN(C3)C1)C2,104% (inactive)
4,CC(=O)[O][Hg][c]1c(C)c(C)cc(C)c1C,-9.36% (active)
5,COc1cc(/C=C/[N+](=O)[O-])cc(OC)c1OC,-53.4% (active)
6,O=[N+]([O-])/C=C\c1ccc2c(c1)OCO2,89.8% (inactive)
7,CC(C)C1(NC(=O)C2CC3c4cccc5[nH]cc(c45)CC3N(C)C2)OC2(O)C3CCCN3C(=O)C(Cc3ccccc3)N2C1=O (stereo not given),106% (inactive)
8,C[C@]12CC[C@H]3[C@@H](CCC4=CC(=O)CC[C@@H]43)[C@@H]1CC[C@@H]2OC(=O)N(CCCl)N=O,58.8% (inactive)
9,N#CCc1ccccc1,107% (inactive)
10,COC12C(COC(N)=O)C3=C(C(=O)C(C)=C(N)C3=O)N1CC1C2N1C (stereo not given),46.2% (inactive)
11,O=C(CBr)Nc1ccc(Cl)cc1,-3.53% (active)
12,Cn1c(O)c(N=O)c(=O)n(C)c1=O,110% (inactive) and 111% (inactive)
13,O=[P+](O)c1ccccc1,112% (inactive)
14,COc1ccc(/C=C(\C)[N+](=O)[O-])cc1OC,-80.5% (active)
15,CC/C(=C/c1ccc(OC)cc1OC)[N+](=O)[O-],-40.7% (active)
16,[Cl][Hg][c]1ccc(Cl)s1,-81.2% (active)
17,COC12c3c(C)cc(O)c4c(=O)occ(c34)C(=O)C1C13COC(=O)c4c(O)cc(C)c(c41)C(=O)C2C3OC(C)=O (stereo not given),103% (inactive)
18,O=c1[nH]c2ccccc2n1C1CCN(CCCC(c2ccc(F)cc2)c2ccc(F)cc2)CC1,-50.3% (active) and -70.3% (active)
19,COc1ccccc1/C=C/[N+](=O)[O-],79.3% (inactive)
20,O=[N+]([O-])c1ccc(Br)c([N+](=O)[O-])c1,0.504% (active)
